From PubChem BioAssay AID1347043 (National Center for Advancing Translational Sciences (NCATS), 2019)
About 1,900 (2.5%) of roughly 76,000 compounds were called active. Where a call stands in place of a potency, no number is given. About 5% were inconclusive and are not listed. The call rests on the fitted dose curve; in most records, active means well fitted inhibition curve with a large enough effect; inconclusive means small, poorly fitted or top-dose-only effect; inactive means flat fitted curve, though single readings scatter. The sample as a whole holds a higher share of actives than the screen did.

Target: Luciferin 4-monooxygenase (Photinus pyralis) (UniProt P08659)
Sequence (P08659 whole entry, looked up): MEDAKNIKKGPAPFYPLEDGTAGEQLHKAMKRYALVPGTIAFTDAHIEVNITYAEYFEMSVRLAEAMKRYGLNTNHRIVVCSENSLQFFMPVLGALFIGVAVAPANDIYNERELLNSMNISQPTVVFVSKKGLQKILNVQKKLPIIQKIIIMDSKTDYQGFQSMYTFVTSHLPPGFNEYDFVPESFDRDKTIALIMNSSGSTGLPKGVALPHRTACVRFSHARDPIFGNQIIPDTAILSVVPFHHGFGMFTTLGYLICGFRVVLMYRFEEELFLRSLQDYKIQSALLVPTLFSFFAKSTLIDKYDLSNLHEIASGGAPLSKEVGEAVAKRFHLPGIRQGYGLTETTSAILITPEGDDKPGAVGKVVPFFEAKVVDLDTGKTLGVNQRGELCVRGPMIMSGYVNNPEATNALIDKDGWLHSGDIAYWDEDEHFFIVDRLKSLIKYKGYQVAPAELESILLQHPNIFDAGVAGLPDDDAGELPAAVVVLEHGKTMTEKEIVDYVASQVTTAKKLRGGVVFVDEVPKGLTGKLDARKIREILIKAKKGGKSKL
Assay: Firefly luciferase inhibition profiling of diverse chemical library using quantitative high-throughput screening; further: nearly all actives have a fitted effect of over 65% in size
Details: purified P. pyralis luciferase, luminescence, biochemical; series mostly up to 172 µM
Source text: Firefly (Photinus pyralis) luciferase is one of the most commonly used transcriptional reporters for a number of reasons. It is considered one of the more dynamically responsive reporters - that is, responsive to changes in reporter transcription - as it requires no post-translational modifications and is enzymatically active directly after protein synthesis (Wood, 1998). Additionally, the half-life of the luciferase protein is short relative to other reporter-gene products (Wood, 1995). Whereas reporters with long half-lives potentially allow for increased signal due to accumulation of reporter-gene product, once accumulated in the cell, dynamic changes in reporter-gene expression may be difficult to detect(Fan and Wood, 2007; Almond et al., 2004). It has been shown that wild-type P. pyralis luciferase has a half-life of approximately four hours in mammalian cells (Thompson et al., 1991). Firefly luciferase reporter-gene assays are also generally considered one of the most sensitive assay types (Wood, 1995; Wood, 1998). Although light produced in a bioluminescence reaction is of lower intensity than that produced during fluorescence emission, this is offset by little to no background light inherent to luminescent assays. Thus the luciferase reporter can be expressed at much lower levels than fluorescent proteins while still providing robust signal. However, it was initially observed, in 1991, by Thompson et al., that compounds that resemble the substrates of firefly luciferase (FLuc) can act as competitive inhibitors of the enzyme, and that these compounds, upon interaction with luciferase in the cell, can actually stabilize the protein and increase its half-life. Accumulated intracellular FLuc protein can be measured as an increase in luminescence signal, upon addition of detection reagents (which contain high concentrations of FLuc substrates) commonly used in high-throughput screening. In cell-based reporter gene assays that use FLuc as the reporter gene to quantitate the potential influence of a given compound against the target biology, this apparent increase in luminescence can mistakenly be interpreted as identification of a compound that is active against the target of interest. FLuc inhibitory compounds that stabilize the FLuc protein will give an identical read-out, making it difficult to distinguish compounds that are active against the target from those active against FLuc. In summary, the results generated here constitutes a valuable resource for the scientific community and provides insight on identifying compounds with inhibitory activity for the commonly-used reporter, firefly luciferase. References: -Almond, B., Zdanovsky, A., Zdanovskaia, M., Ma, D., Stecha, P., Paguio, A., Garvin, D., and Wood, K. (2004). Introducing the Rapid Response Reporter Vectors. Promega Notes 87, 18-22. -Fan, F., and Wood, K.V. (2007). Bioluminescent assays for high-throughput screening. Assay Drug Dev Technol 5, 127-136. -Thompson, J.F., Hayes, L.S., and Lloyd, D.B. (1991). Modulation of firefly luciferase stability and impact on studies of gene regulation. Gene 103, 171-177. -Wood, K.V. (1998). The chemistry of bioluminescent reporter assays. Promega Notes 65, 14-20. -Wood, K.V. (1995). Marker proteins for gene expression. Curr Opin Biotechnol 6, 50-58.
Reagents: 50mM Tris acetate, pH 7.5; 10mM Mg acetate; 10uM D-luciferin (Sigma #L9504); 10uM ATP; 0.01% Tween-20; 0.05% BSA; 10nM P. pyralis luciferase (Sigma #L9506) Control compounds used were two known firefly luciferase inhibitors (compounds (2) and (5) in Auld et al., 2010), and DMSO. Assay Summary: Three microliters containing firefly luciferase substrates in buffer (final concentrations: 50mM Tris acetate, pH 7.5, 10mM Mg acetate, 0.01% Tween-20, 0.05% BSA, 10uM D-luciferin, and 10uM ATP) are dispensed into each well of a Greiner white, solid-bottom 1536-well format plate using a flying reagent dispenser (FRD). […]

SMILES | Potency
COc1cc2c(cc1OCc1ccncc1)NC(=O)C21CCN(c2ncc(F)cn2)CC1 | inactive
C#C[C@H]1CN2CC[C@H]1C[C@@H]2COC(=O)Nc1cc(OC)cc(OC)c1 | inactive
Cc1ccc(C(=O)NC[C@H]2C[C@@H]3CCN2C[C@@H]3c2cc(-c3ccco3)nc(C)n2)cc1 | inactive
COc1cccc(Nc2cc3c(cn2)CN(C)CCN3C)c1 | 39.8 µM (active)
COc1ccc(C(=O)N2[C@H]3CC[C@@H]2c2cnc(-c4ccccc4)nc2C3)c(OC)c1 | inactive
C=CCN(C)C[C@H]1CN2CC[C@H]1C[C@@H]2CNC(=O)Nc1cccc(SC)c1 | inactive
Cc1ccc(C(=O)N2[C@H]3CC[C@@H]2c2cnc(-c4ccccc4)nc2C3)c(C)c1 | 20 µM (active)
O=C(Nc1ccccc1)N1C[C@@H]2C[C@H](C1)c1c(-c3ccc(Cl)cc3)ccc(=O)n1C2 | inactive
COc1ccc(C(=O)NC[C@H]2C[C@@H]3CCN2C[C@@H]3c2cc(-c3ccccc3)nn2C)cc1 | inactive
Cc1cccc(C(=O)N2[C@H]3CC[C@@H]2c2cnc(-c4ccccc4)nc2C3)c1 | inactive
